This note sets out measurements from paper PMC9911399, “Two distinct binding modes provide the RNA-binding protein RbFox with extraordinary sequence specificity”.

Where a chain is given by its changes, count along the chain named. Whole data set: some 16,000 sequences, median “ka relative to ugcaugu” near 0.096, cut for the highest 2% near 0.35. This excerpt belongs to a sample that is enriched for the highest values.

The chains are these.
T1: RBFOX1 RRM RbFoxmut (Fox-RRM*) (Homo sapiens, UniProt Q9NWB1 109-208, R118D;E147R;N151S;E152T)
T1 sequence: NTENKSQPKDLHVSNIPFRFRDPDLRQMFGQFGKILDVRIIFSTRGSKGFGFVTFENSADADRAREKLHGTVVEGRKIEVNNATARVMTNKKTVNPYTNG

B1: ACUUGAG (DNA:RNA)
RNA: GGGAGACCGGAAUUCAGAUUGUCCACUUGAGUUAAAUCCCGUCGUAGCCACCA
DNA 1: CAATCTGAATTCCGGTCTCCC
DNA 2: TGGTGGCTACGACGGGATT
B2: AGGGUAC (DNA:RNA)
RNA: B1 RNA with C26G, U27G, U28G, G29U, G31C
DNA 1: CAATCTGAATTCCGGTCTCCC
DNA 2: TGGTGGCTACGACGGGATT
B3: UUAACCU (DNA:RNA)
RNA: GGGAGACCGGAAUUCAGAUUGUCCUUAACCUUUAAAUCCCGUCGUAGCCACCA
DNA 1: CAATCTGAATTCCGGTCTCCC
DNA 2: TGGTGGCTACGACGGGATT
B4: UCCAUCA (DNA:RNA)
RNA: B3 RNA with U26C, A27C, C29U, U31A
DNA 1: CAATCTGAATTCCGGTCTCCC
DNA 2: TGGTGGCTACGACGGGATT
B5: GGCAGCU (DNA:RNA)
RNA: B3 RNA with U25G, U26G, A27C, C29G
DNA 1: CAATCTGAATTCCGGTCTCCC
DNA 2: TGGTGGCTACGACGGGATT
B6: GUCGAGC (DNA:RNA)
RNA: B3 RNA with U25G, A27C, A28G, C29A, C30G, U31C
DNA 1: CAATCTGAATTCCGGTCTCCC
DNA 2: TGGTGGCTACGACGGGATT
B7: GGCAUGG (DNA:RNA)
RNA: B1 RNA with A25G, C26G, U27C, U28A, G29U, A30G
DNA 1: CAATCTGAATTCCGGTCTCCC
DNA 2: TGGTGGCTACGACGGGATT
B8: GCAAUGG (DNA:RNA)
RNA: B1 RNA with A25G, U27A, U28A, G29U, A30G
DNA 1: CAATCTGAATTCCGGTCTCCC
DNA 2: TGGTGGCTACGACGGGATT
B9: GCAUAGC (DNA:RNA)
RNA: B1 RNA with A25G, U27A, G29A, A30G, G31C
DNA 1: CAATCTGAATTCCGGTCTCCC
DNA 2: TGGTGGCTACGACGGGATT
B10: GUCAUGG (DNA:RNA)
RNA: B3 RNA with U25G, A27C, C29U, C30G, U31G
DNA 1: CAATCTGAATTCCGGTCTCCC
DNA 2: TGGTGGCTACGACGGGATT
B11: GCAUUGG (DNA:RNA)
RNA: B1 RNA with A25G, U27A, G29U, A30G
DNA 1: CAATCTGAATTCCGGTCTCCC
DNA 2: TGGTGGCTACGACGGGATT
B12: CGCAUGG (DNA:RNA)
RNA: B1 RNA with A25C, C26G, U27C, U28A, G29U, A30G
DNA 1: CAATCTGAATTCCGGTCTCCC
DNA 2: TGGTGGCTACGACGGGATT
B13: GCAUGGC (DNA:RNA)
RNA: B1 RNA with A25G, U27A, A30G, G31C
DNA 1: CAATCTGAATTCCGGTCTCCC
DNA 2: TGGTGGCTACGACGGGATT
B14: CCAUGGU (DNA:RNA)
RNA: B1 RNA with A25C, U27A, A30G, G31U
DNA 1: CAATCTGAATTCCGGTCTCCC
DNA 2: TGGTGGCTACGACGGGATT
B15: GCAUGGU (DNA:RNA)
RNA: B1 RNA with A25G, U27A, A30G, G31U
DNA 1: CAATCTGAATTCCGGTCTCCC
DNA 2: TGGTGGCTACGACGGGATT
B16: GCAUGGA (DNA:RNA)
RNA: B1 RNA with A25G, U27A, A30G, G31A
DNA 1: CAATCTGAATTCCGGTCTCCC
DNA 2: TGGTGGCTACGACGGGATT
B17: GCCAUGG (DNA:RNA)
RNA: B1 RNA with A25G, U27C, U28A, G29U, A30G
DNA 1: CAATCTGAATTCCGGTCTCCC
DNA 2: TGGTGGCTACGACGGGATT
B18: GCAUGGG (DNA:RNA)
RNA: B1 RNA with A25G, U27A, A30G
DNA 1: CAATCTGAATTCCGGTCTCCC
DNA 2: TGGTGGCTACGACGGGATT
B19: UGGUGUC (DNA:RNA)
RNA: B1 RNA with A25U, C26G, U27G, A30U, G31C
DNA 1: CAATCTGAATTCCGGTCTCCC
DNA 2: TGGTGGCTACGACGGGATT
B20: AAUUGGG (DNA:RNA)
RNA: B1 RNA with C26A, A30G
DNA 1: CAATCTGAATTCCGGTCTCCC
DNA 2: TGGTGGCTACGACGGGATT
B21: UGUUGGC (DNA:RNA)
RNA: B1 RNA with A25U, C26G, A30G, G31C
DNA 1: CAATCTGAATTCCGGTCTCCC
DNA 2: TGGTGGCTACGACGGGATT
B22: GUUAACC (DNA:RNA)
RNA: B3 RNA with U25G, A27U, C29A, U31C
DNA 1: CAATCTGAATTCCGGTCTCCC
DNA 2: TGGTGGCTACGACGGGATT
B23: UUCCCAG (DNA:RNA)
RNA: B3 RNA with A27C, A28C, C30A, U31G
DNA 1: CAATCTGAATTCCGGTCTCCC
DNA 2: TGGTGGCTACGACGGGATT
B24: GUUACAG (DNA:RNA)
RNA: B1 RNA with A25G, C26U, U28A, G29C
DNA 1: CAATCTGAATTCCGGTCTCCC
DNA 2: TGGTGGCTACGACGGGATT
B25: GUUCAGG (DNA:RNA)
RNA: B1 RNA with A25G, C26U, U28C, G29A, A30G
DNA 1: CAATCTGAATTCCGGTCTCCC
DNA 2: TGGTGGCTACGACGGGATT
B26: AGGUUGU (DNA:RNA)
RNA: B1 RNA with C26G, U27G, G29U, A30G, G31U
DNA 1: CAATCTGAATTCCGGTCTCCC
DNA 2: TGGTGGCTACGACGGGATT
B27: GUCCAGG (DNA:RNA)
RNA: B1 RNA with A25G, C26U, U27C, U28C, G29A, A30G
DNA 1: CAATCTGAATTCCGGTCTCCC
DNA 2: TGGTGGCTACGACGGGATT
B28: AGGUUUG (DNA:RNA)
RNA: B1 RNA with C26G, U27G, G29U, A30U
DNA 1: CAATCTGAATTCCGGTCTCCC
DNA 2: TGGTGGCTACGACGGGATT
B29: ACCAGGU (DNA:RNA)
RNA: B1 RNA with U27C, U28A, A30G, G31U
DNA 1: CAATCTGAATTCCGGTCTCCC
DNA 2: TGGTGGCTACGACGGGATT
B30: AGGUUCG (DNA:RNA)
RNA: B1 RNA with C26G, U27G, G29U, A30C
DNA 1: CAATCTGAATTCCGGTCTCCC
DNA 2: TGGTGGCTACGACGGGATT
B31: AGCGAUU (DNA:RNA)
RNA: B1 RNA with C26G, U27C, U28G, G29A, A30U, G31U
DNA 1: CAATCTGAATTCCGGTCTCCC
DNA 2: TGGTGGCTACGACGGGATT

The target of this assay is T1, RBFOX1 RRM RbFoxmut (Fox-RRM*). The assay can be described thus: EMSA; HiTS-Eq, 1 nM pool, 10 min; buffer printed only for the single-RNA assays: 10 mM Tris pH 7.5, 150 mM NaCl, 3.4 mM EDTA, 0.001% NP-40, 30 C. As to conditions: tags: His6 N-terminal (pET28a); label: 5' 32P. An outline of the steps:
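Purified RbFox RRM (wild type or mutant) was equilibrated for 10 min in 50 µL with 1 nM of a 5′-radiolabelled pool of RNA with 7 randomized nucleotides, its flanks annealed to DNA oligonucleotides, across increasing protein concentrations. Free RNA was separated by 8% native PAGE, excised, reverse-transcribed, PCR-barcoded and sequenced on an Illumina HiSeq 2500. Relative association constants came from read-count changes of each variant against the control reaction, normalised to the cognate motif.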
(In general: Mobility shift assays separate free from complexed probe on a gel.)
As for B1, the binding signal is 0.13 KA relative to UGCAUGU.

Regarding B2, the binding signal was 0.106 KA relative to UGCAUGU.

In the case of B3, the binding signal was 0.0822 KA relative to UGCAUGU.

As for B4, the binding signal was 0.0673 KA relative to UGCAUGU.

With B5, the binding signal was 0.0642 KA relative to UGCAUGU.

Take B6: the binding signal is 0.0952 KA relative to UGCAUGU.

Take B7: the binding signal is 0.524 KA relative to UGCAUGU.

Take B8: the binding signal was 0.0714 KA relative to UGCAUGU.

Regarding B9, the binding signal was 0.126 KA relative to UGCAUGU.

Consider B10, for which the binding signal is 0.154 KA relative to UGCAUGU.

Take B11: the binding signal is 0.179 KA relative to UGCAUGU.

For the molecule B12, the binding signal is 0.804 KA relative to UGCAUGU.

On to B13, for which the binding signal is 0.497 KA relative to UGCAUGU.

As for B14, the binding signal was 0.125 KA relative to UGCAUGU.

In the case of B15, the binding signal is 0.753 KA relative to UGCAUGU.

With B16, the binding signal is 0.23 KA relative to UGCAUGU.

As for B17, the binding signal was 0.12 KA relative to UGCAUGU.

Turning to B18, the binding signal was 0.322 KA relative to UGCAUGU.

Take B19: the binding signal is 0.281 KA relative to UGCAUGU.

On to B20, for which the binding signal was 0.0731 KA relative to UGCAUGU.

In the case of B21, the binding signal is 0.0854 KA relative to UGCAUGU.

Take B22: the binding signal was 0.0736 KA relative to UGCAUGU.

Regarding B23, the binding signal was 0.103 KA relative to UGCAUGU.

As for B24, the binding signal was 0.114 KA relative to UGCAUGU.

For the molecule B25, the binding signal is 0.0776 KA relative to UGCAUGU.

Turning to B26, the binding signal is 0.332 KA relative to UGCAUGU.

With B27, the binding signal is 0.0991 KA relative to UGCAUGU.

For the molecule B28, the binding signal was 0.525 KA relative to UGCAUGU.

Take B29: the binding signal is 0.11 KA relative to UGCAUGU.

On to B30, for which the binding signal was 0.357 KA relative to UGCAUGU.

In the case of B31, the binding signal was 0.072 KA relative to UGCAUGU.
